# From PubChem BioAssay
# This is a sample that favours compounds with a hit; in the whole collection about 8% have one here.
# KB-3-1 tox – qHTS assay for MDR1-selective chemotherapeutics: Primary screen using the parental adenocarcinoma cell KB-3-1; Potency, µM (series often up to 46.1 µM), hits mostly cytotoxic; 1.4% of 400,000 active; KB-3-1 viability, CellTiter-Glo ATP luminescence, 72 h; note: % is set by controls: 0 for no effect and ±100 for the full control effect; nearly all actives have a fitted effect of over 60% in size
#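 Viability of parental KB-3-1 cells, measured by CellTiter-Glo luminescence, followed a 72 h incubation at 37 °C with pinned compounds in phenol-red-free DMEM containing 10% FBS.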
# KB-V1 cytotox – qHTS assay for MDR1-selective chemotherapeutics: Primary screen using the drug-selected MDR subline cells KB-V1. KB-V1 MDR cells viability, CellTiter-Glo, 72 h. Potency, µM (titrated, usually from 46.1 µM), actives largely listed as cytotoxic. 3.4% of 400,000 active; note: % is set by controls: 0 for no effect and ±100 for the full control effect; nearly all actives have a fitted effect of over 60% in size
#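 Readout: CellTiter-Glo luminescence, 10 min after addition. Cells: KB-V1 MDR subline, 72 h at 37 degrees C with compound. Analysis: corrected, normalized data fitted to concentration-effect curves.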
# HT1080 IDH1KD tx – qHTS for induction of synthetic lethality in tumor cells producing 2HG: qHTS for the HT-1080-IDH1KD cell line. Potency, µM (highest dose often 46.1 µM), for inactives: top-dose activity, negative = toxicity, actives largely listed as cytotoxic. AID 686971, 2013. 2% of 360,000 active. HT-1080 IDH1 knockdown viability, ATP luminescence, 48 h;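 note: 0% = DMSO wells and -100% = cell-free medium wells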
#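 Knockdown cells (IDH1KD HT-1080) received compounds 2 h after plating at 750 cells/well and were kept 48 h at 37 °C in 5% FBS RPMI. A CellTiter-Glo luminescence read gave % activity for curve fitting.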
# MCF10A rerep – A quantitative high throughput screen for small molecules that induce DNA re-replication in MCF 10a normal breast cells; 2.9% of 350,000 active; Potency, µM (doses to about 46.1 µM), inactives show top-dose activity, positive = re-replication, actives largely listed as activators; MCF 10A DNA re-replication, Hoechst nuclear intensity, 48 h; note: % of control where 0% means no effect; nearly all actives have a fitted effect of over 50% in size
# HT1080NT lethal – qHTS for induction of synthetic lethality in tumor cells producing 2HG: qHTS for the HT-1080-NT fibrosarcoma cell line | HT-1080-NT fibrosarcoma viability, CellTiter-Glo ATP luminescence, 48 h | Potency, µM (titrated, usually from 46.1 µM), inactives show at the highest dose activity, negative = less viability, hits mostly cytotoxic | 1.6% of 360,000 active | AID 686970, 2013;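 note: NT is the 2HG producing partner of a matched IDH1 knockdown line; 0% = DMSO-treated cells and -100% = media-only wells without cells; nearly all actives have a fitted effect of over 55% in size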
#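 Fibrosarcoma NT cells, 750 per well in 5% FBS RPMI, were exposed to compound for 48 hours. Viability: CellTiter-Glo luminescence.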
# SW480 rerep – A quantitative high throughput screen for small molecules that induce DNA re-replication in SW480 colon adenocarcinoma cells. SW480 DNA re-replication, Hoechst DNA content imaging, 48 h. Potency, µM (top dose mostly 46.1 µM), for the others: at the top dose re-replication activation, hits mostly activators. 1.8% of 340,000 active. AID 624297, 2012; note: % of control where 0% means no effect; nearly all actives have a fitted effect of over 55% in size
#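 SW480 cells exposed to compounds for 48 hr at 37 C, 5% CO2, then Hoechst-stained 40 min. Nuclear DNA content imaged by fluorescence scanning (405 nm excitation, 500-530 nm emission); re-replication scored as increased high-intensity nuclei.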
# * = called active by the depositor; i = inactive; ? = inconclusive; / = not tested or not shown; [ ] = remark or other dose. Calls come from the whole dose curve; as a rule, active = well fitted curve in the direction sought with a large enough effect; inconclusive = small, poorly fitted or top-dose-only effect, or another doubt; inactive = no such curve, though single readings can be large; an effect the other way counts as inactive or inconclusive. Potency is the fitted concentration of half-maximal effect.
SMILES,KB-3-1 tox,KB-V1 cytotox,HT1080 IDH1KD tx,MCF10A rerep,HT1080NT lethal,SW480 rerep
O=C(CSc1nc2ccccc2c(=O)[nH]1)Nc1ccc(N2CCOCC2)c(Cl)c1,i,?,-21%,14%,-2%,-11%
CC(=O)Nc1ccc(-c2ccnc3c2CC(C(=O)Nc2cccc(Oc4ccccc4)c2)O3)cc1 (stereo unspecified),?,?,15µM*,/,?,/
CCCS(=O)(=O)N1CC(=O)N(c2ccccc2C)C(C)(C(=O)NC2CCCC2)C1 (stereo unspecified),i,i,/,/,/,/
COCc1cc(C)nc2sc(C(=O)Nc3ccccc3OC)c(N)c12,i,i,-5%,?,-6%,21µM*
Cc1ccc(C(=O)Nc2ccccc2N2CCCCC2)cc1[N+](=O)[O-],?,?,2%,2%,10%,?
Cc1ccc(CSc2ccc3nnc(CCNS(=O)(=O)c4ccc(C)cc4)n3n2)cc1,i,i,/,/,/,/
COc1cc(C(=O)OCC(=O)NCc2ccc(F)cc2)ccc1OCC(C)C,23µM*,i,-5%,9%,0%,-1%
Nc1c(C(=O)c2ccccc2)sc2c1c(=O)[nH]c(=O)n2-c1ccccc1,i,15µM*,-18%,8%,-12%,-10%
Cc1ccc(OCCn2c(Br)nc3c2c(=O)n(C)c(=O)n3C)cc1,21µM*,?,0%,-4%,0%,-5%
COc1ccc(C2CCCCCN2C(=O)C2CCN(S(=O)(=O)c3cccc(C(C)=O)c3)CC2)cc1 (stereo unspecified),i,18µM*,-3%,0%,-6%,?
Cc1ccccc1Cc1c(C)nc2c(C(=O)NCc3ccc4c(c3)OCO4)cnn2c1C,i,18µM*,2%,-4%,-11%,12%
CCN(CC)c1ccc(-c2nn3c(-c4cccnc4)nnc3s2)cc1,21µM*,7.3µM*,-19%,5.2µM*,-29%,21µM*
CC(=O)c1cccc(NC(=O)CSc2ccc(-c3cccnc3)nn2)c1,i,i,-18%,-7%,-4%,1%
CCCc1cc(=O)[nH]c(SCC(=O)NC2CC2)n1,i,?,-1%,12%,-4%,-14%
CCSc1nc(N)c(NC(=O)c2ccc(Br)o2)c(=O)[nH]1,i,i,11%,-1%,-2%,-8%
O=C1CCc2cc(NS(=O)(=O)c3ccc(Cl)cc3)cc3c2N1CC3,i,i,-19%,15%,-6%,1%
Cc1c(C(=O)NCc2ccc(Cl)c(Cl)c2)sc(=O)n1Cc1cccc(F)c1,i,?,?,/,?,/
COc1cc(/C=C/C(=O)O)ccc1OS(=O)(=O)c1c(C)cc(C)cc1C,i,i,-2%,20%,-17%,3%
Nc1nnc(SCc2ccc(F)cc2Cl)s1,i,i,8%,29%,-3%,-9%
COC(=O)[C@@]1(Cc2ccc(F)cc2)[C@H]2c3cc(C(=O)N4CCCC4)n(CCCNc4ncc(C(F)(F)F)cc4Cl)c3C[C@H]2CN1C(=O)c1ccccc1,i,i,-22%,5.8µM*,-24%,?
CCCC(=Nc1ccccc1OC)C1=C(O)CC(c2ccccc2)CC1=O (stereo unspecified),i,i,1%,?,-7%,-6%
Cc1nc(SCC(=O)Nc2ccc(Br)cc2)[nH]c(=O)c1Cc1ccccc1,i,i,/,/,/,/
COc1ccc(O)c(C(c2c(C)[nH][nH]c2=O)c2c(C)[nH][nH]c2=O)c1,i,i,6%,-2%,17%,1%
O=c1c2cnn(-c3ccccc3)c2nc(-c2cccs2)n1-c1ccc(Cl)cc1,i,i,4%,?,2%,-6%
Oc1ccc(CCNc2c3ccccc3nc3ccccc23)cc1O,18µM*,i,?,?,23µM*,?
SMILES,KB-3-1 tox,KB-V1 cytotox,HT1080 IDH1KD tx,MCF10A rerep,HT1080NT lethal,SW480 rerep
CN(c1ccccc1)S(=O)(=O)c1cccc(NC(=O)CC(C)(C)C)c1,i,2.6µM*,1%,-1%,20%,1%
CCOc1ccc2c(CC)cc(=O)oc2c1OCC,i,i,-1%,-8%,-1%,-4%
Cc1cccc(NC(=O)c2cccc3c2C(=O)c2ccccc2-3)c1,i,6.5µM*,10%,22%,5%,-1%
CCOc1ccccc1-c1cc(C(=O)N/N=C/c2cccnc2)c2ccccc2n1,i,i,-18%,17%,-26%,5%
Cc1ccc(S(=O)(=O)N2CCCc3cc(NS(=O)(=O)c4ccccc4)ccc32)cc1,i,i,/,/,/,/
CC(=O)Nc1ccc(S(=O)(=O)N2c3ccccc3C(C)=CC2(C)C)cc1,3.3µM*,?,0.92µM*,?,1.3µM*,?
C=CCOc1ccc(Br)cc1/C=C1/SC(=Nc2ccc(C(=O)O)cc2)NC1=O,?,i,9%,8.2µM*,8%,-12%
COCn1c(-c2cccc(Br)c2)nc2ccccc21,i,18µM*,?,16%,?,27%
COc1ccc(N2CCN(CCCNC(=O)C3COc4ccccc4C3)CC2)cc1 (stereo unspecified),i,i,/,/,/,/
CNc1cccnc1C=NNC(N)=S,?,?,?,28%,-17%,0.92µM*
CCCCCn1c(CN2CCN(C(=O)OCC)CC2)nc2c1c(=O)n(C)c(=O)n2C,i,i,4%,-2%,1%,1%
COc1cccc(/C=N/NC(=O)c2ccc(=O)[nH]n2)c1O,i,i,23µM*,10%,?,3%
CN(NC(=O)c1ccccc1)c1ncc(C(F)(F)F)cc1Cl,i,i,18%,-2%,0%,-3%
O=C(Nc1ccc(F)cc1)Nc1ccc(N2CCCC2)c(S(=O)(=O)Nc2ccccc2Cl)c1,21µM*,?,23µM*,13%,?,?
COc1ccc2oc(C(=O)C3CC3)c(N)c2c1,i,i,-7%,-3%,3%,-5%
O=C(NCCCN1CCOCC1)c1ccc(CSc2ccc(Cl)cc2)cc1,?,?,?,?,18µM*,?
